# Records with an inconclusive call do not appear. Where a call stands in place of a potency, no number is given. A number with no mark means an inactive call. Active and inactive are the calls of the source. Calls follow the shape of the full dose curve.
# Experiment: qHTS for Inhibitors of the Functional Ribonucleoprotein Complex (vRNP) of Lymphocytic Choriomeningitis Arenaviruses (LCMV): Viability assay - Alamar blue signal for LCMV Confirmatory Screen
# Conditions: LCMV vRNP confirmatory screen cells; series mostly up to 53.9 µM
SMILES,Potency,"viability change, negative = toxic"
CCC(C)c1nccnc1OC (centres undefined),inactive,
CC[C@@H](C(=O)O)[C@@H]1O[C@@H]([C@@H](C)[C@H](O)[C@H](C)C(=O)[C@H](CC)[C@H]2O[C@]3(C=C[C@@H](O)[C@]4(CC[C@@](C)([C@H]5CC[C@](O)(CC)[C@H](C)O5)O4)O3)[C@H](C)C[C@@H]2C)[C@@H](C)C[C@@H]1C,4.44 µM (active),
CC[C@@]1([C@@H]2O[C@@H]([C@H]3O[C@@](O)(CO)[C@H](C)C[C@H]3C)C[C@H]2C)CC[C@H]([C@]2(C)CC[C@]3(C[C@H](O)[C@@H](C)[C@@H]([C@@H](C)[C@@H](OC)[C@H](C)C(=O)O)O3)O2)O1,5.95 µM (active),
COc1ccc(Cc2nccc3cc(OC)c(OC)cc23)cc1OC,inactive,
Cn1cc(-c2ccncc2)c(-c2ccc(OCc3ccc4ccccc4n3)cc2)n1,38.5 µM (active),
O=C1Cc2cc(CCN3CCN(c4nsc5ccccc45)CC3)c(Cl)cc2N1,inactive,
CC(O)C(O)[C@H]1CNc2nc(N)[nH]c(=O)c2N1 (some centres undefined),inactive,
CCCCC[C@H](O)/C=C/C=C/C/C=C\CCCC(=O)O,,-17.3% [at 0.666 µM]
O=c1ccc2ccc(O)c(O)c2o1,inactive,
N#CC(=C(\N)Sc1ccccc1N)/C(C#N)=C(/N)Sc1ccccc1N,inactive,
CN1C(C(=O)Nc2ccccn2)=C(O)c2ccccc2S1(=O)=O,inactive,
C[C@]12CC[C@@H](O)C[C@H]1CC[C@@H]1[C@H]2CC[C@]2(C)C(=O)CC[C@@H]12,inactive,
CCn1c(-c2nonc2N)nc2cnc(Oc3cccc(NC(=O)c4ccc(OCCN5CCOCC5)cc4)c3)cc21,24.3 µM (active),
Cc1cnc(NC(=O)C2=C(O)c3ccccc3S(=O)(=O)N2C)s1,inactive,
CCN(CC)C(=O)N[C@@H]1C=C2c3cccc4[nH]cc(c34)C[C@@H]2N(C)C1,inactive,
Cc1cccc(-c2[nH]c(C(C)(C)C)nc2-c2ccc3c(c2)OCO3)n1,4.32 µM (active),
CCC(c1ccc(O)cc1)C(CC)c1ccc(O)cc1 (centres undefined),inactive,
Cc1cc2c(C(C)C)c(O)c(O)c(C=O)c2c(O)c1-c1c(C)cc2c(C(C)C)c(O)c(O)c(C=O)c2c1O,27.3 µM (active),
O=C(Nc1ccc(Cl)c(Cl)c1)C1CC1,inactive,
CC(O)(P(=O)(O)O)P(=O)(O)O,inactive,
Cc1ccc2c(c1)C1CN(C)CCC1N2 (centres undefined),inactive,
CC1OC(=O)[C@@H](C(C)C)NC(=O)C(C(C)C)OC(=O)[C@H](C(C)C)NC(=O)C(C)OC(=O)[C@@H](C(C)C)NC(=O)C(C(C)C)OC(=O)[C@H](C(C)C)NC(=O)C(C)OC(=O)[C@@H](C(C)C)NC(=O)C(C(C)C)OC(=O)[C@H](C(C)C)NC1=O (some centres undefined),0.611 µM (active),
CC12C(=O)OC(=O)C1(C)C1CCC2O1 (centres undefined),8.63 µM (active),
O=C(CCCN1CCN(c2ccc(F)cc2)CC1)NC1c2ccccc2CSc2ccccc21 (centres undefined),inactive,
